# Reference: PubChem BioAssay
# Results filed as inconclusive are left out. Activity calls are given as the source filed them.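 How the source made its calls, unless noted: active means normalized viability below 100% at a tested concentration; inactive means the rest.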
# Assays:
# [1] = viability loss in pontine glioma line – cell-based, SU-DIPG-XVII, MIPE5.0, CellTiter-Glo, qHTS, dose response (AID 1347060; cut-off not given, nearly all actives have AC50 up to about 26 µM;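 on AC50: cells exposed to compound for 48 hours before viability readout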); details: CellTiter-Glo ATP luminescence
# [2] = viability loss in pontine glioma line – cell-based, SU-DIPG-XIII, MIPE5.0, CellTiter-Glo, qHTS, dose response (AID 1347064; cut-off not given, nearly all actives have AC50 up to about 23 µM;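 on AC50: cells exposed to compound for 48 hours before the viability read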); details: CellTiter-Glo ATP luminescence
# [3] = viability loss in pontine glioma line – cell-based, SU-DIPG-XXV, MIPE5.0, CellTiter-Glo, qHTS, dose response (AID 1347065; cut-off not given, nearly all actives have AC50 up to about 26 µM;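 further: cells exposed to compound for 48 hours before ATP readout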); details: CellTiter-Glo ATP luminescence
# [4] = JHH-DIPG-1 glioma cell viability, MIPE5.0 library, CellTiter-Glo luminescence, qHTS (AID 1347067; cut-off not given, nearly all actives have AC50 up to about 26 µM;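 further: cells exposed to compound for 48 hours before readout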); details: JHH-DIPG-1 glioma viability, CellTiter-Glo ATP luminescence
# [5] = growth inhibition of DIPG cells – cell-based, MIPE5.0 library, qHTS (AID 1347068; cut-off not given, nearly all actives have IC50 up to about 30 µM;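 on IC50: cells exposed to compound for 48 hours before viability readout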); details: SU-DIPG-XXV viability
# [6] = growth inhibition, single agent or in combination, cell-based, chromothripsis tumors, cisplatin or BGB combos (AID 1671449; in the data active means inhibition above about 80%;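 further: cells exposed for 96 hours; 0% = vehicle DMSO and 100% = killing by high DMSO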); details: LFS_MB_P medulloblastoma cells
# [7] = growth inhibition, single agent and combos, cell-based, chromothripsis tumors, cisplatin or BGB combos (AID 1671450; in the data active means inhibition above about 80%;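 further: cells exposed to compound for four days; 0% = vehicle DMSO and 100% = cell killing by high DMSO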); details: HDN33 neuroblastoma cells, stronger effect = higher value
# [8] = growth inhibition, single agents and combos, ICB984, cell-based, cisplatin or BGB combos, synergistic combos for chromothripsis tumors (AID 1671451; call rule not given here;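 further: cells exposed for 96 hours before readout; 0% = vehicle DMSO and 100% = killing by high DMSO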); details: ICB984 medulloblastoma cells, drug combinations, stronger effect = higher value
# [9] = growth inhibition, single agents and combos, LFS_MB_1R, cell-based, cisplatin or BGB combos, synergistic combos for chromothripsis tumors (AID 1671452; in the data active means inhibition above about 80%;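 further: cells exposed for 96 hours before readout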); details: LFS_MB_1R medulloblastoma cells, stronger effect = higher value
# [10] = growth inhibition, single agents and combos, HTB85, cell-based, BGB or cisplatin IC20 combos, synergistic combos for chromothripsis tumors (AID 1671453; in the data active means inhibition above about 80%;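 further: cells exposed for 96 hours before readout; 0% = vehicle DMSO and 100% = high DMSO killing control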); details: HTB85 osteosarcoma cells, drug combinations, stronger effect = higher value
# [11] = growth inhibition, single agents and combos, CRL2098, cell-based, BGB or cisplatin IC20 combos, synergistic combos for chromothripsis tumors (AID 1671454; in the data active means inhibition above about 80%;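 further: cells exposed for 96 h before readout; 0% = vehicle DMSO and 100% = killing by high DMSO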); details: CRL2098 osteosarcoma cells, drug combinations, stronger effect = higher value
# [12] = growth inhibition, single agents and combos, HD-MB03, cell-based, BGB or cisplatin IC20 combos, synergistic combos for chromothripsis tumors (AID 1671455; in the data active means inhibition above about 83%;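 further: 0% = vehicle DMSO and 100% = high DMSO as cytotoxic control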); details: HD-MB03 medulloblastoma cells, stronger effect = higher value
# [13] = growth inhibition, single agents and combos, UWB1.289, cell-based, BGB or cisplatin combos, synergistic combos for chromothripsis tumors (AID 1671456; in the data active means inhibition above about 80%;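 further: cells exposed to compound for four days; 0% = vehicle DMSO and 100% = killing by high DMSO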); details: UWB1.289 ovarian carcinoma cells, stronger effect = higher value
# [14] = growth inhibition, MDA-MB-436, cell-based, BGB or cisplatin combos, synergistic combos for chromothripsis tumors (AID 1671458; call rule not given here;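 further: cells exposed for 96 hours; 0% = vehicle DMSO and 100% = killing by high DMSO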); details: MDA-MB-436 breast carcinoma growth inhibition, drug combinations, stronger effect = higher value
# [15] = BT084 cell growth, single and combined drugs, ICGC_MB145, cisplatin and BGB IC40 combos (AID 1671461; in the data active means inhibition above about 80%;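 further: cells exposed to drugs for 96 hours; 0% = vehicle DMSO and 100% = high DMSO full killing control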); details: BT084 medulloblastoma cells, drug combinations, stronger effect = higher value
# [16] = RCMB18 cell growth, single agent and combined, cisplatin and BGB IC40 combos (AID 1671462; in the data active means inhibition above about 80%;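 further: cells exposed to compound for four days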); details: RCMB18 medulloblastoma cells, stronger effect = higher value
# [17] = CRL1545 cell growth, single agent and combined, cisplatin and BGB IC20 combos (AID 1671464; in the data active means inhibition above about 80%;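 further: cells exposed to compound for 96 hours before readout; 0% = vehicle DMSO and 100% = high DMSO killing control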); details: CRL1545 osteosarcoma cells, stronger effect = higher value
# [18] = viability loss with induced miR-34 in A549 – imaging, A549 dox-inducible miR-34, nuclei and caspase counts, primary screen (AID 1347080;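 active means compounds whose cell count with miR-34 switched on is under 0.7 times the count with it off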); details: A549 miR-34 inducible, Hoechst nuclei count, 48 h
# [19] = MELAS cybrid and Rieske KO viability enhancers – cell-based, MELAS cybrids, Rieske KO mouse fibroblasts, CellTiter-Glo, primary screen (AID 1508586;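 active means mean z-score across replicates of 1.96 or higher in either the MELAS or the Rieske mutant cell line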;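 further: z relative to plate mean and SD of compound and empty wells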); details: low glucose
# [20] = drug combination growth inhibition, ovarian cancer – cell-based, oncology-focused library, rucaparib conditional, profiling panel (AID 1508598); details: patient-derived ovarian cancer cells, CellTiter-Glo viability, 144 h, stronger effect = lower value
# [21] = measured here: combination with BGB IC40, at 0.05 µM
# [22] = measured here: with BGB IC20 combination, at 0.5 µM
# [23] = measured here: with cisplatin IC20 combination, at 0.5 µM
# [24] = measured here: combination with cisplatin, at 0.5 µM
compound,measurement,setting,value
CN(C)C/C=C/C(=O)Nc1ccc(C(=O)Nc2cccc(Nc3ncc(Cl)c(-c4c[nH]c5ccccc45)n3)c2)cc1,AC50,[1],0.263 µM (active)
same,AC50,[2],0.209 µM (active)
same,AC50,[3],0.209 µM (active)
same,AC50,[4],0.263 µM (active)
same,IC50,[5],0.295 µM (active)
same,inhibition,"[6]; at 0.5 µM, stronger effect = higher value",-12.9% (inactive)
same,inhibition,"[6]; measured here: combination with BGB IC20, at 0.005 µM",-29.1%
same,inhibition,"[6]; measured here: combination with BGB IC40, at 0.005 µM",-64.8%
same,inhibition,[6]; [21],7.86%
same,inhibition,"[6]; measured here: combination with cisplatin, at 0.5 µM, stronger effect = higher value",-42.5%
same,inhibition,"[6]; measured here: combination with cisplatin, at 5 µM, stronger effect = higher value",89.6%
same,inhibition,"[7]; BGB combo, at 5 µM",97.3%
same,inhibition,[7]; at 0.5 µM,42.9% (inactive)
same,inhibition,"[7]; cisplatin combo, at 5 µM",98.3%
same,inhibition,[7]; [22],43.5%
same,inhibition,[7]; [23],38.3%
same,inhibition,"[7]; single agent, at 5 µM",98.9%
same,inhibition,"[8]; BGB IC20 combo, at 0.005 µM",97.6%
same,inhibition,"[8]; BGB IC40 combo, at 0.005 µM",98.3%
same,inhibition,"[8]; BGB IC40 combo, at 0.05 µM",102%
same,inhibition,[8]; at 0.5 µM,-27.1% (inactive)
same,inhibition,"[8]; cisplatin combo, at 0.05 µM",102%
same,inhibition,"[8]; cisplatin combo, at 0.5 µM",-38.3%
same,inhibition,"[8]; cisplatin combo, at 5 µM",33.8%
same,inhibition,"[8]; measured here: 5 uM single agent, at 5 µM",11.6%
same,inhibition,[9]; at 0.5 µM,103% (active)
same,inhibition,[9]; [21],23.8%
same,inhibition,[9]; [24],101%
same,inhibition,"[9]; measured here: combination with cisplatin, at 5 µM",97.5%
same,inhibition,[10]; at 0.5 µM,91.8% (active)
same,inhibition,"[10]; measured here: with BGB IC20, at 0.5 µM",89.2%
same,inhibition,"[10]; measured here: with BGB IC20, at 5 µM",99.9%
same,inhibition,"[10]; measured here: with cisplatin IC20, at 0.5 µM",92.7%
same,inhibition,"[10]; measured here: with cisplatin IC20, at 5 µM",99.8%
same,inhibition,"[10]; single agent, at 5 µM",100%
same,inhibition,[11]; at 0.5 µM,41.6% (inactive)
same,inhibition,"[11]; measured here: combination with BGB at IC20, at 0.5 µM",72.6%
same,inhibition,"[11]; measured here: combination with cisplatin at IC20, at 0.5 µM",29.6%
same,inhibition,[12]; at 0.5 µM,64.6% (inactive)
same,inhibition,"[12]; measured here: combo with BGB at IC20, at 0.5 µM",57.2%
same,inhibition,"[12]; measured here: combo with cisplatin at IC20, at 0.5 µM",71.3%
same,inhibition,[13]; at 0.5 µM,74.6% (inactive)
same,inhibition,"[13]; measured here: inhibition with BGB combination, at 0.05 µM",9.81%
same,inhibition,"[13]; measured here: inhibition with cisplatin combination, at 0.05 µM",0.164%
same,inhibition,[14]; at 0.5 µM,57.8% (inactive)
same,inhibition,"[14]; measured here: BGB combination, at 0.5 µM",51.4%
same,inhibition,"[14]; measured here: BGB combination, at 5 µM",40.9%
same,inhibition,"[14]; measured here: cisplatin combination, at 0.5 µM",50.4%
same,inhibition,"[14]; measured here: cisplatin combination, at 5 µM",69.8%
same,inhibition,[15]; at 0.5 µM,32.3% (inactive)
same,inhibition,"[15]; cisplatin combination, at 0.5 µM",10%
same,inhibition,"[15]; cisplatin combination, at 5 µM",35.4%
same,inhibition,"[15]; measured here: BGB IC40 combination 0.05 uM, at 0.05 µM",15.5%
same,inhibition,"[15]; single agent, at 5 µM",89%
same,inhibition,[16]; at 0.5 µM,66.8% (inactive)
same,inhibition,"[16]; cisplatin combo, at 5 µM",71.7%
same,inhibition,"[16]; measured here: BGB IC40 combination, at 0.05 µM",52.8%
same,inhibition,[16]; [24],69.4%
same,inhibition,"[16]; single agent, at 5 µM",89.7%
same,inhibition,[17]; at 0.5 µM,80.7% (active)
same,inhibition,[17]; [22],72.6%
same,inhibition,[17]; [23],84.4%
same,inhibition,"[17]; single agent, at 0.05 µM",-55.9%
same,inhibition,"[17]; single agent, at 5 µM",99.8%
COc1cc(Nc2nc3ccccc3nc2NS(=O)(=O)c2ccc(NC(=O)c3ccc(C)c(OC)c3)cc2)cc(OC)c1,outcome,[1],inactive
same,outcome,[2],inactive
same,outcome,[3],inactive
same,outcome,[4],inactive
same,outcome,[5],inactive
same,fold change,"[18]; stronger effect = lower value, cell number ratio, induced over uninduced",0.923 (inactive)
same,fold change,[18]; measured here: relative caspase fold change +Dox/-Dox,1.03
same,cell count,"[18]; measured here: total cells with miR-34 induction, stronger effect = lower value",7550
same,cell count,[18]; measured here: total cells without miR-34 induction,8180
same,z-score,"[19]; MELAS cybrid survival, CellTiter-Glo 48 h, stronger effect = higher value",-0.401 (inactive)
same,z-score,"[19]; Rieske KO mouse fibroblast survival, CellTiter-Glo 72 h",0.479
same,viability,"[20]; at 0.000305 µM, OCI-C5x cells, with rucaparib 10 µM, 100% = cells with rucaparib alone",98.9% (active)
same,viability,"[20]; at 0.000305 µM, OCI-C5x cells, without rucaparib",109% (inactive)
same,viability,"[20]; at 0.000305 µM, OCI-P5x cells, with rucaparib 20 µM, 100% = cells with rucaparib alone",91.1% (active)
same,viability,"[20]; at 0.000305 µM, OCI-P5x cells, without rucaparib",95.8% (active)
same,viability,"[20]; at 0.00122 µM, OCI-C5x cells, with rucaparib 10 µM, 100% = cells with rucaparib alone",114% (inactive)
same,viability,"[20]; at 0.00122 µM, OCI-C5x cells, without rucaparib",112% (inactive)
same,viability,"[20]; at 0.00122 µM, OCI-P5x cells, with rucaparib 20 µM, 100% = cells with rucaparib alone",104% (inactive)
same,viability,"[20]; at 0.00122 µM, OCI-P5x cells, without rucaparib",98.9% (active)
same,viability,"[20]; at 0.00488 µM, OCI-C5x cells, with rucaparib 10 µM, 100% = cells with rucaparib alone",110% (inactive)
same,viability,"[20]; at 0.00488 µM, OCI-C5x cells, without rucaparib",112% (inactive)
same,viability,"[20]; at 0.00488 µM, OCI-P5x cells, with rucaparib 20 µM, 100% = cells with rucaparib alone",103% (inactive)
same,viability,"[20]; at 0.00488 µM, OCI-P5x cells, without rucaparib",101% (inactive)
same,viability,"[20]; at 0.0195 µM, OCI-C5x cells, with rucaparib 10 µM, 100% = cells with rucaparib alone",106% (inactive)
same,viability,"[20]; at 0.0195 µM, OCI-C5x cells, without rucaparib",109% (inactive)
same,viability,"[20]; at 0.0195 µM, OCI-P5x cells, with rucaparib 20 µM, 100% = cells with rucaparib alone",101% (inactive)
same,viability,"[20]; at 0.0195 µM, OCI-P5x cells, without rucaparib",107% (inactive)
same,viability,"[20]; at 0.0781 µM, OCI-C5x cells, with rucaparib 10 µM, 100% = cells with rucaparib alone",118% (inactive)
same,viability,"[20]; at 0.0781 µM, OCI-C5x cells, without rucaparib",114% (inactive)
same,viability,"[20]; at 0.0781 µM, OCI-P5x cells, with rucaparib 20 µM, 100% = cells with rucaparib alone",109% (inactive)
same,viability,"[20]; at 0.0781 µM, OCI-P5x cells, without rucaparib",108% (inactive)
same,viability,"[20]; at 0.313 µM, OCI-C5x cells, with rucaparib 10 µM, 100% = cells with rucaparib alone",108% (inactive)
same,viability,"[20]; at 0.313 µM, OCI-C5x cells, without rucaparib",116% (inactive)
same,viability,"[20]; at 0.313 µM, OCI-P5x cells, with rucaparib 20 µM, 100% = cells with rucaparib alone",107% (inactive)
same,viability,"[20]; at 0.313 µM, OCI-P5x cells, without rucaparib",104% (inactive)
same,viability,"[20]; at 1.25 µM, OCI-C5x cells, with rucaparib 10 µM, 100% = cells with rucaparib alone",106% (inactive)
same,viability,"[20]; at 1.25 µM, OCI-C5x cells, without rucaparib",120% (inactive)
same,viability,"[20]; at 1.25 µM, OCI-P5x cells, with rucaparib 20 µM, 100% = cells with rucaparib alone",90.5% (active)
same,viability,"[20]; at 1.25 µM, OCI-P5x cells, without rucaparib",108% (inactive)
same,viability,"[20]; at 5 µM, OCI-C5x cells, with rucaparib 10 µM, 100% = cells with rucaparib alone",111% (inactive)
same,viability,"[20]; at 5 µM, OCI-C5x cells, without rucaparib",121% (inactive)
same,viability,"[20]; at 5 µM, OCI-P5x cells, with rucaparib 20 µM, 100% = cells with rucaparib alone",92.1% (active)
same,viability,"[20]; at 5 µM, OCI-P5x cells, without rucaparib",111% (inactive)
